Results as given in PubChem BioAssay AID720650 (Broad Institute, 2013).
Values without a mark were called inactive. Active and inactive are the calls of the source. No rule for the calls is given here.

Assay: C difficile toxins, biochemical counterscreen, UDPG substrate absence, confirmatory dose response (AID 720650)
Settings: series mostly up to 19.5 µM; activity change, negative = inhibition: at the top concentration

Compound	activity change, negative = inhibition [%]	AC50
Cc1cc(NC(=O)CCCN2C(=O)c3cccc4cccc(c34)C2=O)no1	4.82	–
Cc1ccc(C(=O)Nc2scc(-c3ccccc3)c2C(=O)O)cc1	–	9.56 µM (active)
CNc1cncc(-c2ccc(O)cc2)n1	–	11.7 µM (active)
Cc1cc(C)c(NS(=O)(=O)c2cccc3cccnc23)c(C)c1	-8.44	–
O=C1c2c(O)ccc(O)c2C(=O)c2c(NCCNCCO)ccc(NCCNCCO)c21	–	17.5 µM (active)
COc1ccc(NC(=O)Cn2cnc3sc(C)c(S(=O)(=O)N4CCOCC4)c3c2=O)c(OC)c1	-10.3	–
COc1cc(OC)cc(C(=O)NNC(=O)CN2C(=O)NC(C)(c3ccc(C)cc3)C2=O)c1 (configuration not stated)	-2.29	–
Cn1ncc(Br)c1C(=O)N/N=C/c1cccc(OC2CSC2)c1	-11	–
COc1ccc(C2=NS(=O)(=O)N(C)C(C(=O)N3CCOCC3)=C2)cc1	6.56	–
Cc1cccc(OCCC(=O)NCC(=O)Nc2cccc(C)c2C)c1	–	16.4 µM (active)
COc1cc2ccccc2cc1C(=O)N/N=C/c1cccs1	-4.51	–
CC(C)Sc1nnc(NC(=O)c2ccco2)s1	-5.43	–
Oc1ccc(/C=N/n2cc(-c3ccccc3)[nH]c2=S)cc1	–	6.42 µM (active)
FC(F)(F)c1cc(Cl)c2nc(-c3ccccc3)c(Cc3ccsc3)n2c1	-3.45	–
CC(C)CNC(=O)c1c(F)c(F)c(F)c(F)c1F	2.96	–
O=C(O)c1ccccc1NC(=O)N1C[C@H]2C[C@@H](C1)c1cccc(=O)n1C2	-18.8	–
CN1C(=O)c2cc(NC(=O)c3cccc(F)c3)ccc2OC[C@H]2O[C@H](CC(=O)NCC3CCCCC3)CC[C@@H]21	–	inactive
COc1ccccc1OCC(=O)Nc1ccc(-c2nnc(-c3ccco3)o2)cc1	–	> 39 µM
CC(=O)Nc1ccccc1O	–	18.4 µM (active)
CN1CCN(/N=C/c2c[nH]c3ccccc23)CC1	–	> 39 µM
COc1ccc(NS(=O)(=O)c2cc(N=Nc3c(O)[nH]c(=O)[nH]c3=O)ccc2Cl)cc1	-5.06	–
CC(=O)Nc1ccc(N(C(=O)c2ccco2)C(C(=O)NC2CCCC2)c2cccs2)cc1 (configuration not stated)	-2.84	–
